Screens: PubChem BioAssay, National Center for Advancing Translational Sciences (NCATS)
Only some compounds are listed: those with a hit (about 11% of all), similar ones and a draw of the others.
Tau fibril FP: tau fibrillization inhibition (FP) | Potency, µM (top dose mostly 57.7 µM), usual class: inhibitors | 280,000 compounds, 0.39% hits | P10636 | AID 1468 | K18 P301L tau heparin fibrillization, Alexa594 FP, 6 h; note: nearly all actives have a fitted effect of over 55% in size
Target sequence (P10636 561-689 P618L limits assumed): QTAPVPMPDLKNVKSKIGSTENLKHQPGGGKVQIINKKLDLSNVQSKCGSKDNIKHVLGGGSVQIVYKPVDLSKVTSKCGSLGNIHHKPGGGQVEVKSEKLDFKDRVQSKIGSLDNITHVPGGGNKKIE
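Recombinant K18 P301L […], labeled with Alexa 594 at 0.24 uM over 15 uM unlabeled; heparin inducer 20 uM final; 37 C, 6 hr; FP endpoint.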
Sfp PPTase inh: Sfp phosphopantetheinyl transferase inhibition | Q9F4F7 | Biochemical Sfp PPTase activity, qHTS | Potency, µM, hits mostly inhibitors | 310,000 compounds, 3.5% hits | AID 1490;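 note: the enzyme is Sfp with the accession as filed and its product quenches rhodamine fluorescence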
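Fluorescence-quenching assay: 15 nM Sfp-PPTase preincubated 15 min at room temperature with compound, then 5 uM rhodamine-CoA and 12.5 uM BHQ-2-labelled YbbR peptide added. Fluorescence (ex 525/em 598 nm) read at start and after 30 min; difference gives rate.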
Tau ThT inhib: inhibitors of human tau fibril formation, thioflavin T binding; P10636; recombinant tau K18 P301L, heparin-induced fibrillization, ThT fluorescence; Potency, µM (highest dose often 57.4 µM), hits mostly inhibitors; 270,000 compounds, 2.1% hits; AID 1460; note: nearly all actives have a fitted effect of over 55% in size
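Aggregation was driven by heparin (20 uM final) acting on recombinant tau […] bearing P301L in 100 mM sodium acetate pH 7; fibrils were detected with Thioflavin T.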
Tau fluor cs: counter-screen for tau fibril formation inhibitors; AID 1463; tau K18 P301L Alexa594 fluorescence, heparin fibrillization; Potency, µM (series often up to 57.7 µM); 280,000 compounds, 0.93% hits; note: nearly all actives have a fitted effect of over 55% in size
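Human tau K18 P301L (15 uM unlabeled, 0.24 uM Alexa 594-labeled) in 100 mM sodium acetate pH 7 with 20 uM heparin, 6 hr at 37 C. ThT 30 uM added, 1 hr ambient; Alexa 594 FP and total fluorescence read at 555/632 nm.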
G9a block: G9a (human) methyltransferase inhibition; G9a H3K9 monomethylation, AlphaScreen, 2 h; Potency, µM (top dose mostly 102 µM), usual class: inhibitors; 350,000 compounds, 8.8% hits; AID 504332; note: nearly all actives have a fitted effect of over 75% in size
Target sequence (Q96KQ7 913-1193 limits assumed): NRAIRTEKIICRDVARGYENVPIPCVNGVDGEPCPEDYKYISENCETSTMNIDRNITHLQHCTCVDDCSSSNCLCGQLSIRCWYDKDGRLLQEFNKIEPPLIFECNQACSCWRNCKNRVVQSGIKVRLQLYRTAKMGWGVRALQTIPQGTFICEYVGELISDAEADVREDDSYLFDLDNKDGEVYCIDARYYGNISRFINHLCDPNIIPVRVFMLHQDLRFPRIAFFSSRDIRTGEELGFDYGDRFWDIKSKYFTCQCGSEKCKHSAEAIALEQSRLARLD
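Methyltransferase reactions run at room temperature for 2 h (20 nM enzyme, 500 nM biotin-H3K9 peptide, 20 uM SAM) after a 15 min compound preincubation; product detected by AlphaScreen beads and anti-H3K9me1 antibody.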
FBPA coupling cs: inhibits coupling enzyme system, counter-screen for aldolase hits; coupling enzyme system counterscreen, AmpLite Red fluorescence; activity change, negative = inhibition, % at 58.2 µM, hits read low; 290,000 compounds, 0.67% hits; in the data active = activity change below about -30%
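Counterscreen lacking aldolase: glyceraldehyde-3-phosphate coupling-enzyme reagent preincubated 10 min at RT with compound (at 57.5 uM final), then substrate/coupling system with AmpLite Red added; fluorescence read at 525/598 nm after 20 min RT.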
Numbers stand for hits; i = inactive; ? = inconclusive; nt = no result shown; [ ] = dose if it differs, or a comment. Unless noted, calls come from the whole dose curve; as a rule, active = well fitted curve in the direction sought with a large enough effect; inconclusive = small, poorly fitted or top-dose-only effect, or another doubt; inactive = no such curve, though single readings can be large; an effect the other way counts as inactive or inconclusive.

SMILES	Tau fibril FP	Sfp PPTase inh	Tau ThT inhib	Tau fluor cs	G9a block	FBPA coupling cs
COc1ccc(CNC(=O)c2cc3c(=O)n(Cc4ccco4)ccc3nc2C)c(OC)c1	i	nt	i	i	i	nt
O=[N+]([O-])c1ccc(SCCc2ccncc2)cc1	i	50.1µM	?	i	11.2µM	i
CCN(CC)c1sc(S(=O)(=O)c2ccccc2)nc1S(=O)(=O)c1ccc(C)cc1	i	nt	i	i	i	nt
COC(=O)c1cccnc1NC(=S)NC1CCCCC1	i	i	i	i	14µM	i
Cc1noc(C)c1COC(=O)c1cnc(Cl)c(Cl)c1	i	i	i	i	i	i
CC1CCN(C(=O)c2ccc3c(c2)N(Cc2ccccc2)C(=O)c2ccccc2S3(=O)=O)CC1	i	nt	i	i	i	nt
FC(F)(F)c1cccc(N2CCN(c3nnnn3-c3ccccc3)CC2)c1	?	i	i	i	i[12.7 µM]	i
O=C1C2C3C=CC(C4CC34)C2C(=O)N1c1ccc2c(c1)OCO2 (centres undefined)	i	i	i	i	50.1µM	i
CN1CCN(S(=O)(=O)c2cccc(C(=O)Oc3ccccc3Cl)c2)CC1	nt	i	nt	nt	i	nt
CC1CN(C2=N/C(=C/c3ccc4c(c3)OCO4)C(=O)N2)CC(C)O1 (centres undefined)	i	i	i	i	nt	i
COc1ccc(C2c3sc(=O)[nH]c3SC3C4CCC(C4)C23)cc1OC (centres undefined)	i	i	?	i	8.91µM	i
CC(C)C[C@@H]1NC(=O)[C@H](Cc2ccc(O)cc2)NC(=O)c2cc([N+](=O)[O-])cc(I)c2NCCC[C@@H](C(N)=O)NC1=O	i	i	?	?	71µM	i
CC(=O)Nc1ccc(-c2cn3ccsc3n2)cc1	i	i	i	i	i[12.7 µM]	i
O=C(O)c1ccccc1-c1csc(-c2ccccc2)n1	i	i	i	i	i	i
Cc1nn(CC(=O)Nc2ccc(Br)cc2F)c(=O)c2cccn12	nt	i	nt	nt	i	nt
c1cnc2ccc3ncccc3c2c1	i	i	?	i	?	i
NC(=O)[C@@H]1CCOc2c(I)cc([N+](=O)[O-])cc2C(=O)N[C@@H](CO)C(=O)NCC(=O)N1	i	i	i	i	44.7µM	i
Cc1cc(C)c2c(N=NN(C)C)[nH]nc2n1	i	i	?	i	45µM	i
O=c1[nH]c2ccc(S(=O)(=O)Nc3ccccc3O)cc2[nH]1	nt	i	nt	nt	2.2µM	i
COc1ccc(OC)c(CCNC(=O)CCCc2nnc3n(C)c(=O)c4sccc4n23)c1	i	i	i	i	i	i
CCOc1ccc(C(=O)c2cn(Cc3ccccc3)c3c(F)cc(F)cc3c2=O)cc1	i	nt	i	i	i	nt
Cc1ccccc1-n1c(-c2cccnc2)n[nH]c1=S	i	i	i	i	5.01µM	i
Cc1cc2nnc(SC(C)C#N)n2c2ccccc12 (centres undefined)	i	i	i	i	3.16µM	i
CCOC(=O)c1c(C)c(C(=O)NCCc2ccc(OC)cc2)c(C)n1C	i	nt	i	i	i	nt
Cc1ccc(CCNC(=O)C2=CCN(S(=O)(=O)c3ccccc3)CC2)cc1	nt	i	nt	nt	i	i
SMILES	Tau fibril FP	Sfp PPTase inh	Tau ThT inhib	Tau fluor cs	G9a block	FBPA coupling cs
O=C1C(=O)N(Cc2ccco2)C(c2cccs2)/C1=C(\O)c1cccc([N+](=O)[O-])c1 (centres undefined)	?	44.7µM	?	i	i	i
CC1CCN(Cc2c(C#N)c3ccccc3n2C)CC1	i	i	i	i	25µM	i
COc1ccc(-c2cn3cccnc3n2)cc1NC(=O)Nc1ccc(Cl)cc1	i	nt	?	14µM[quencher]	i	nt
N#CC1=C(N)N(c2ccccc2)C(c2cccc([N+](=O)[O-])c2)C1(C#N)C#N (centres undefined)	i	i	i	i	44.7µM	i
CCOC(=O)c1c(NC(=S)Nc2ccccc2)sc2c1CC(C)(C)SC2	i	i	?	i	40µM	i
O=C(Nc1ccncc1)Nc1cccc(Cl)c1	nt	i	nt	nt	nt	i
CN(C)CCN1C(=O)C(O)=C(C(=O)c2cc3ccccc3o2)C1c1ccc(N(C)C)cc1 (centres undefined)	i	i	?	i	50.1µM	i
Cc1oc(-c2ccc3c(c2)OCCO3)cc1C(=O)NCC(=O)O	i[2.34 µM]	i	i	i[2.34 µM]	nt	i
C=CCNC(=S)N/N=C(\C)c1ccccn1	i	79.4µM	i	i	i	i
O=C(CSc1nncs1)Nc1ccc2[nH]c(=O)[nH]c2c1	nt	nt	nt	nt	11µM	nt
Cc1nonc1OCCN1CCN(c2ccccc2[N+](=O)[O-])CC1	i	i	i	i	i	i
CCN(CC)S(=O)(=O)c1ccc(/C=C/C(=O)OCC(=O)Nc2ccc(S(N)(=O)=O)cc2)cc1	i	?	i	i	i	-46
CCCCCCCCCCCCCC[N+](C)(C)Cc1ccccc1	nt	39.8µM	nt	nt	i[12.7 µM]	nt
Cc1sc2nc(CSC(C)C(=O)Nc3ccc(C#N)cc3)[nH]c(=O)c2c1C (centres undefined)	nt	nt	nt	nt	i[0.501 µM]	nt
COc1cc(NS(=O)(=O)c2ccc(C)cc2)c2ncccc2c1	i	i	i	?	i	i
Cc1cc(-c2cccs2)c(C#N)c(=S)[nH]1	i	20µM	?	i	1.6µM	i
Cc1cccc(C)c1OC(=O)CSc1nnc(CNC(=O)c2ccccc2)o1	i	nt	?	i	i	nt
COc1ccc(N2CCN(c3nc(Cl)nc(Nc4ccc(F)cc4)n3)CC2)cc1	i	i	?	?	10µM	i
O=C(c1ccc(F)cc1)N1CCc2c([nH]c3ccccc23)C1c1ccc(Cl)cc1 (centres undefined)	i	nt	i	i	?	nt
CNC1=C([N+](=O)[O-])CC([N+](=O)[O-])=C(N2CCNCC2)N1C	i	i	i	i	45µM	i
Cc1cccc(C(=O)N/C(=C\c2ccco2)C(=O)N2CCCC2)c1	nt	?	nt	nt	40µM	i
Fc1cccc(COc2ccccc2CNc2ccccc2)c1	i	i	i	i	i	i
Cc1ccc(S(=O)(=O)CC#CCOC(=O)c2ccc([N+](=O)[O-])cc2)cc1	i	50.1µM	?	?	?	i
CCN(CC)C(=O)C1CCCN(Cc2cccc(Oc3ccccc3)c2)C1 (centres undefined)	i	i	i	i	28µM	i
C1=CC2CC1CC2CN1CCN(Cc2ccccc2)CC1 (centres undefined)	i	79.4µM	i	i	2µM	i
O=C(O)CCCC(=O)Nc1nc2n(n1)C(c1ccc(F)cc1)CC(c1ccc(Cl)cc1)N2 (centres undefined)	i	i	i	i	i[12.7 µM]	i
COc1ccc2cc(C3CC(c4ccco4)=NN3C(=O)CCC(=O)O)c(Cl)nc2c1 (centres undefined)	i	50µM	i	i	?	i
